TDP1 cell CPT = DT40-hTDP1 cell growth loss with CPT. Potency, µM (highest dose often 46.2 µM), actives largely listed as inhibitors. 12% of 420,000 active. chicken DT40 Tdp1-/-;hTDP1 cells + 20 nM CPT, ATP luminescence, 48 h; also: nearly all actives have a fitted effect of over 55% in size
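Chicken DT40 Tdp1-/- cells stably complemented with human TDP1 were seeded at 400 cells/well in medium containing 20 nM camptothecin, exposed to pin-transferred compounds, and grown at 37 °C for at least 48 hr. Viability was read as ATP luminescence.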
TDP1 cell noCPT = qHTS for Inhibitors of human tyrosyl-DNA phosphodiesterase 1 (TDP1): qHTS in cells in absence of CPT | DT40 Tdp1-/- hTDP1 cells, no CPT, ATP luminescence, 48 h | 15% of 420,000 active | Potency, µM (highest dose often 46.2 µM), usual class: inhibitors; also: nearly all actives have a fitted effect of over 55% in size
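A cellular qHTS used chicken DT40 cells lacking endogenous Tdp1 but carrying stably transfected human TDP1. Compounds were applied without camptothecin, and cell growth kinetics were judged by ATP-dependent luminescence after ≥48 hr.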
TGFb inhibitor = inhibitors of TGF-b signaling | Potency, µM (series often up to 46.1 µM), most hits filed as inhibitors | AID 588855 | 1.2% of 410,000 active | HepG2 CAGA-GFP TGF-b/SMAD3 reporter, GFP fluorescence, 18 h; TGF-beta stimulated, 500 pg/mL final; also: nearly all actives have a fitted effect of over 65% in size
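Per well, imaged GFP fluorescence of HEPG2 CAGA-GFP cells gives the signal; cells get compound, then TGF-beta (500 pg/mL final), 18 h at 37 degrees C; %Activity versus -TGF-beta and +DMSO controls.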
HepG2 viability = counter-screen for TGF-b inhibitors: cytotoxicity in HepG2 cells; AID 588856; HepG2 CAGA-GFP viability, ATP luminescence, 18 h; 0.76% of 410,000 active; Potency, µM (titrated, usually from 46.1 µM), most hits filed as cytotoxic
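CellTiter-Glo luminescence gave cytotoxicity after 18 hours at 37 degrees C. The cells were HepG2 CAGA-GFP in 1% FBS DMEM, stimulated with 500 pg/mL TGF-beta after compound addition. %Activity was normalised to no-cell wells (complete cell-killing) and DMSO (no toxicity), and curves were fitted and classified.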
S2 tox = reduces viability in counter-screen for ATXN expression inhibitors; 0.49% of 400,000 active; Potency, µM (doses to about 56.7 µM), actives largely listed as cytotoxic; S2 cells (HEK-293 line with an ATXN2-luciferase reporter) viability, CellTiter-Fluor protease fluorescence, 24 h; AID 651635; also: nearly all actives have a fitted effect of over 40% in size
ATXN2 expr inh = reduces ATXN2 reporter expression in HEK-293 cells; Potency, µM (series often up to 57 µM), actives largely listed as inhibitors; HEK-293 ATXN2-luciferase reporter, luminescence, 24 h; 0.72% of 360,000 active; also: nearly all actives have a fitted effect of over 55% in size
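qHTS (up to 57 uM final) was run with 24 h compound exposure of reporter cells at 37 °C. Each well was multiplexed: SteadyGlo luminescence measured ATXN2-luciferase expression after a fluorogenic Gly-Phe-AFC viability readout (25 uM final).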
Of the large screens only hits and unclear results are named; the others gave an inactive call. Shown are actives, neighbours in structure and some others; about 17% of the full set was active somewhere. Calls follow the shape of the dose curve; as a rule, active = well fitted curve in the direction sought with a large enough effect; inconclusive = small, poorly fitted or top-dose-only effect, or another doubt; inactive = no such curve, though single readings can be large; an effect the other way counts as inactive or inconclusive.

CCC(C)n1c(SCC(=O)NC2CC2)nc2ccccc2c1=O (centres undefined)	TDP1 cell CPT inconclusive, TDP1 cell noCPT inconclusive (no result: ATXN2 expr inh)
Cc1nn(-c2ccccc2)c(N2CCCC2)c1/C=C1\N=C(c2ccc(OC(C)C)cc2)OC1=O	none
COc1ccc(NC(=O)CSc2nnc(CNC(=O)c3cccs3)o2)c(OC)c1	S2 tox inconclusive
COC(=O)C(Sc1ccc(Cl)cc1)C1SC(=S)N(Cc2ccccc2)C1=O (centres undefined)	TDP1 cell CPT 2.91µM, TDP1 cell noCPT 2.06µM, TGFb inhibitor inconclusive, S2 tox inconclusive (no result: ATXN2 expr inh)
CC(C)(C)OC(=O)C[C@@H]1C/C=C\C[C@@H](CC(=O)N(CCO)Cc2ccccc2)C(=O)NC[C@@H](c2ccccc2)OC1=O	TDP1 cell CPT 20.6µM, TDP1 cell noCPT inconclusive
COc1ccc(Nc2nc(-c3sc(C)nc3C)cs2)cc1	TDP1 cell CPT 1.2µM, TDP1 cell noCPT 1.2µM, TGFb inhibitor inconclusive, S2 tox inconclusive (no result: ATXN2 expr inh)
CN(Cc1ccccc1)S(=O)(=O)c1ccc(Cl)c(C(=O)N2CCOCC2)c1	TDP1 cell CPT 18µM, TDP1 cell noCPT 21µM, S2 tox inconclusive (no result: ATXN2 expr inh)
COc1ccc2nc(NC(=O)CNS(=O)(=O)c3cccs3)sc2c1	none
O=[N+]([O-])c1ccc(CN2CC(N3CCN(CC4CC4)CC3)CS2(=O)=O)cc1 (centres undefined)	none
Cc1ccc(Cl)c(OCC(=O)Nc2cc(S(=O)(=O)N3CCOCC3)ccc2N2CCCC2)c1	TDP1 cell CPT 16.4µM
CCOC(=O)c1cnc2c(C)cccc2c1NCc1ccco1	none
Cc1sc2ncn(CC(=O)N(C)c3ccc(C(C)C)cc3)c(=O)c2c1S(=O)(=O)N1CCC(C)CC1	TDP1 cell CPT 23µM, TDP1 cell noCPT 23µM
O=C(N/N=C/c1ccc2c(c1)OCO2)c1cc(-c2ccncc2)nc2ccccc12	TDP1 cell CPT 3.7µM, TDP1 cell noCPT 4.1µM
COc1ccc(CNC(=O)c2ccc(N3CCC4(CC3)CC(c3ccc(Cl)cc3)=NO4)c([N+](=O)[O-])c2)cc1	TDP1 cell CPT inconclusive, TDP1 cell noCPT 0.92µM
Cc1cc(C(=O)Nn2c(-c3ccc(Br)cc3)nc3ccccc3c2=O)ccc1[N+](=O)[O-]	TDP1 cell CPT 29µM, TDP1 cell noCPT inconclusive, TGFb inhibitor 13µM
CC(C)=CCCC(C)NC(=O)NC1CCCCC1 (centres undefined)	TDP1 cell CPT inconclusive, TDP1 cell noCPT 16µM
COC(=O)c1cc(NC(=S)Nc2cc(Cl)cc(Cl)c2)cc(C(=O)OC)c1	TDP1 cell CPT 18µM, TDP1 cell noCPT inconclusive
Cc1cccn2c(=O)c3cc(C#N)c(=O)n(-c4nnc(SCc5ccccc5F)s4)c3nc12	TDP1 cell CPT inconclusive, TDP1 cell noCPT 6.5µM
CCOc1ccc(NC(=O)CN(C)C(=O)c2cc(C3CC3)nn2-c2ccccc2)cc1OCC	TDP1 cell CPT inconclusive, TDP1 cell noCPT inconclusive
COc1ccc(N2CCN(S(=O)(=O)c3c(C)[nH]c(=O)[nH]c3=O)CC2)cc1	none
COc1ccc(CCn2c(=N)c(C(=O)NC3CCCC3)cc3c(=O)n4cccc(C)c4nc32)cc1	TDP1 cell CPT 1.5µM, TDP1 cell noCPT 1.8µM (no result: ATXN2 expr inh)
CC1(C)CC(=O)C2=C(C1)OC1=C(C(=O)CC(C)(C)C1)C2c1ccc(O)c([N+](=O)[O-])c1	TDP1 cell CPT inconclusive, S2 tox inconclusive (no result: ATXN2 expr inh)
Cc1ccc(CSCCNS(=O)(=O)c2ccccc2)cc1	TDP1 cell noCPT 29µM
COc1ccc(CSc2ccc(S(=O)(=O)N3CCCC3)cn2)cc1F	TDP1 cell CPT 23µM, TDP1 cell noCPT 16µM, S2 tox inconclusive (no result: ATXN2 expr inh)
CCOc1cc(N2CCOCC2)c(OCC)cc1NC(=O)C(NC(=O)c1ccco1)C(C)C (centres undefined)	TDP1 cell noCPT 12µM
O=C(Nc1ccc(N2CCOCC2)cc1)c1cnccn1	ATXN2 expr inh 2.5µM
C/C(=N\NC(=O)CSc1ncccn1)c1ccc2c(c1)OCCO2	none
CN(Cc1ccccc1)C1CCCN(C(=O)c2ccc(Cl)s2)C1 (centres undefined)	TDP1 cell CPT inconclusive, TDP1 cell noCPT inconclusive
CCSc1nc(-c2ccccc2OC)nc2c1Cc1c(CO)cnc(C)c1O2	TDP1 cell CPT 8.2µM, TDP1 cell noCPT 8.2µM (no result: S2 tox, ATXN2 expr inh)
COc1ccc(-c2noc(-c3ccc(N4CCN(C)CC4)c([N+](=O)[O-])c3)n2)cc1OC	TDP1 cell CPT 5.2µM, TDP1 cell noCPT 3.3µM, TGFb inhibitor inconclusive, HepG2 viability 11µM, S2 tox inconclusive
CN(C)c1ccc2c(c1[N+](=O)[O-])Cc1ccccc1-2	TGFb inhibitor inconclusive, S2 tox inconclusive
COc1ccc2c(CN3CCN(c4ccc(Cl)c(Cl)c4)CC3)cc(=O)oc2c1	TDP1 cell CPT 21µM, TDP1 cell noCPT 13µM
Cc1c(C(=O)NC(C)c2ccccc2)sc2ncnc(N(C)C3CCCCC3)c12 (centres undefined)	TDP1 cell CPT 6.51µM, TDP1 cell noCPT inconclusive
Cc1cc(NC(=O)c2cc3ccccc3o2)ccc1NC(=O)c1ccccc1	TDP1 cell noCPT inconclusive
COc1ccc2oc(=O)c(C(=O)Nc3cccc(C(C)=O)c3)cc2c1	none (no result: ATXN2 expr inh)
COc1cccc(NC(=S)N2CCN(c3ccccn3)CC2)c1	TDP1 cell CPT inconclusive, TDP1 cell noCPT inconclusive
CCOc1ccccc1C(=O)Nc1ccc(-n2nncc2-c2ccccc2)cc1	TDP1 cell CPT inconclusive, TDP1 cell noCPT 23.1µM (no result: S2 tox, ATXN2 expr inh)
CCOc1ccc(NC(=O)C2CC(=O)N(c3ccccc3F)C2)cc1 (centres undefined)	none
COc1ccc(C(NC(C)=O)c2cc(Cl)c3cccnc3c2O)cc1OC (centres undefined)	TDP1 cell CPT 7.3µM, TDP1 cell noCPT 4.6µM, TGFb inhibitor inconclusive, S2 tox inconclusive, ATXN2 expr inh inconclusive
COCCNc1oc(Cc2cccc3ccccc23)nc1C#N	TDP1 cell noCPT inconclusive (no result: ATXN2 expr inh)
CS(=O)(=O)c1ccc(N2CCN(c3ccccn3)CC2)c([N+](=O)[O-])c1	TDP1 cell noCPT inconclusive
COc1ccccc1NC(=O)CSc1nnc(NC(=O)C2CC2)s1	none
CCC(=O)Oc1ccc2c(C)cc(=O)oc2c1C	TDP1 cell CPT inconclusive, TDP1 cell noCPT 6.5µM
Cc1ccc(C)c(NC(=O)C2CCN(S(=O)(=O)c3c(C)noc3/C=C/c3cccs3)CC2)c1	TDP1 cell CPT inconclusive, TDP1 cell noCPT inconclusive (no result: S2 tox, ATXN2 expr inh)
CCOc1ccc(C(Nc2cccnc2)c2cc(Cl)c3cccnc3c2O)cc1 (centres undefined)	TDP1 cell CPT inconclusive, TDP1 cell noCPT 15µM, TGFb inhibitor inconclusive, S2 tox inconclusive, ATXN2 expr inh inconclusive
C[C@@H](CSc1ccc(Br)cc1)CN1CC[C@H](C(C)(C)C)CCC1=O	TDP1 cell CPT inconclusive, TDP1 cell noCPT inconclusive, TGFb inhibitor inconclusive, S2 tox inconclusive, ATXN2 expr inh inconclusive
CN(C)CCCNS(=O)(=O)c1ccc(N2CCN(Cc3ccc4c(c3)OCO4)CC2)c([N+](=O)[O-])c1	TDP1 cell CPT 23µM, TDP1 cell noCPT 21µM, ATXN2 expr inh inconclusive

From PubChem
